Assay [1] has as its target T1, Tyrosine-protein phosphatase non-receptor type substrate 1 (Homo sapiens) + Leukocyte surface antigen CD47 (Homo sapiens) (UniProt P78324+Q08722). Nature of the assay: CD47-SIRPalpha protein protein interaction - LANCE assay qHTS validation (AID 1347057; active = well fitted curve in the direction sought with a large enough effect in the signal ratio, with a control signal flat, not every such curve was filed as active; the % refers to the signal ratio; also: series mostly up to about 38 µM). The method, boiled down: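 Inhibition of soluble CD47/SIRPalpha ectodomain association by titrated compounds, measured as 665/615 nm time-resolved FRET ratio after sequential 30 min room-temperature incubations.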

Assay [2] deals with T1, Tyrosine-protein phosphatase non-receptor type substrate 1 (Homo sapiens) + Leukocyte surface antigen CD47 (Homo sapiens). Nature of the assay: CD47-SIRPalpha protein protein interaction - HTRF assay qHTS validation (AID 1347058; active = well fitted curve in the direction sought with a large enough effect in the signal ratio, not every such curve was filed as active; the % refers to the signal ratio; also: series mostly up to about 38 µM). In a few lines:
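Soluble extracellular domains (6His-CD47, Avi-tag-biotinylated SIRPalpha) in PBS pH 7.4 with 0.05% IGEPAL CA-630. Compounds were preincubated 30 min at RT with CD47 and anti-His-Eu, then SIRPalpha and SAV-XL665 were added. TR-FRET 665/615 ratio.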

The target is the same in assay [3]. The assay can be described thus: CD47-SIRPalpha protein protein interaction - Alpha assay qHTS validation (AID 1347059).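 Also: bead proximity luminescence from CD47 binding SIRPalpha after compound preincubation with SIRPalpha.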 Also: potency is read from the fitted curve at half-maximal effect. The method, boiled down: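 SIRPalpha-biotin 25 nM + cpd, 30 min RT, dark; add CD47-His 12.5 nM, 30 min; add Ni-NTA/SAV beads 10 ug/mL, 30 min; AlphaScreen. Buffer PBS pH 7.4 + 0.05% IGEPAL CA-630. Non-biotinylated SIRPalpha as control inhibitor.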
In general terms: qHTS replaces the single test concentration by a dilution series.

Assay [4] has as its target Parathyroid hormone/parathyroid hormone-related peptide receptor (Homo sapiens) (UniProt Q03431). Nature of the assay: qHTS for PTHR1 Agonists: Optimization Screen against the NCGC LOPAC library (AID 1347079).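 Also: GloSensor cAMP luminescence in HEK-293 GP2 cells expressing human PTHR1 with IBMX.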 The method, boiled down:
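Signal increase flags agonism. GP2 cells, derived from HEK-293, express human PTHR1 and a GloSensor cAMP construct.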

Assay [5] relates to Zika virus NS2B-NS3 protease (unlinked). The assay can be described thus: Optimization of GU AMC qHTS for Zika virus inhibitors: Unlinked NS2B-NS3 protease assay (AID 1347151). Also: nearly all actives have a fitted effect of over 80% in size. Also: potency is read from the fitted curve at half-maximal effect. In a few lines: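 Noncovalent complex of NS2B hydrophilic domain and NS3 protease domain, 25 nM final, in 10 mM Tris-HCl pH 8.0, 0.01% Tween 20. AMC fluorescence change over 15 min at room temperature was fitted to a 4-parameter Hill equation.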

In assay [6] the test system is Zika virus NS2B-NS3 protease. The assay can be described thus: Primary screen GU AMC qHTS for Zika virus inhibitors (AID 1347154). Also: nearly all actives have a fitted effect of over 70% in size. Also: potency is read from the fitted curve at half-maximal effect. In a few lines: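 Unlinked Zika NS2B hydrophilic domain–NS3 protease complex at 25 nM in 10 mM Tris-HCl pH 8.0, 0.01% Tween 20, with an AMC peptide substrate. Fluorescence change (340/450 nm) over 15 min at room temperature, normalized to controls, fitted to 4-parameter Hill.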

Assay [7] concerns the target N-terminal Xaa-Pro-Lys N-methyltransferase 1 (Homo sapiens) (UniProt Q9BV86). Nature of the assay: qHTS Assay for Inhibitors of N-terminal methyltransferase 1 (NTMT1): LOPAC validation of the NTMT1 SAHH-coupled ThioGlo3 Assay (AID 1347143).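 Also: SAH from peptide methylation measured as thiol fluorescence via SAHH coupling and ThioGlo3; nearly all actives have a fitted effect of over 70% in size.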 Also: potency is read from the fitted curve at half-maximal effect. In a few lines:
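Steps: dispense 125nM NTMT1; pin-transfer test compounds at several concentrations, with 1uM RCC1-6 peptide as control; incubate 1 min; start with reagent holding 100uM SAM, 10uM SAHH, 15uM ThioGlo3; read at 0 and 30 min.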

The target in the next assay is Furin (Homo sapiens) (UniProt P09958). Nature of the assay: Furin counterscreen qHTS for Zika virus inhibitors (AID 1347149). Also: nearly all actives have a fitted effect of over 70% in size. Also: potency is read from the fitted curve at half-maximal effect. The method, boiled down: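 Counterscreen measures cleavage of 2 microM BOC-RVRR-AMC, below its ~15 microM Km, by 5 nM full-length human furin at pH 7.0 after a 15-min compound preincubation. Inhibition derives from the 15-min fluorescence increase at 37C.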
Chain of Furin (Homo sapiens) (P09958 whole entry, looked up): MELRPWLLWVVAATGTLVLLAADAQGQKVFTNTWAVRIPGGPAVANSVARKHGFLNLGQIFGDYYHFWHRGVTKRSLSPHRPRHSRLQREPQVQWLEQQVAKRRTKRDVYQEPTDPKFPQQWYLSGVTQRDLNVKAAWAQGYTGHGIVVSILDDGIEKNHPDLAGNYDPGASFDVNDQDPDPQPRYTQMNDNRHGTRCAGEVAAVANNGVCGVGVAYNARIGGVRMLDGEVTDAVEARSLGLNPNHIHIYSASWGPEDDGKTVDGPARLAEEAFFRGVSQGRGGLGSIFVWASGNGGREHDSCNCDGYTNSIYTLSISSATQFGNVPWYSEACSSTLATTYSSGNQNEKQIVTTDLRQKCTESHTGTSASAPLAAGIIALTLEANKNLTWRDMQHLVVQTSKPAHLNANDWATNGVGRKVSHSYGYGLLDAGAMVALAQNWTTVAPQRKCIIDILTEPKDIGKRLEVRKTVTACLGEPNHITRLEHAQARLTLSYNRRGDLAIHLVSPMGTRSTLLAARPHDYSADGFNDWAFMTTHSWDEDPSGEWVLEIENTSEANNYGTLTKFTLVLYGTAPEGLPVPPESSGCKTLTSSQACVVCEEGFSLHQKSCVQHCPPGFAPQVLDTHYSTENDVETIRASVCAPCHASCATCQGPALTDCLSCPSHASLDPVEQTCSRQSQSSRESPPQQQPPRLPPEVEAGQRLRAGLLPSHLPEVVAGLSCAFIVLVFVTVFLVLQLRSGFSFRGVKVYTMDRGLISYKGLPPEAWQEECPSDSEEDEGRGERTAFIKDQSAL
For orientation: A counterscreen serves to expose hits that act by an unwanted route or on another target.

Assay [8] has as its system Zika virus NS2B-NS3 protease (linked construct). The assay can be described thus: Confirmatory screen NINDS AMC qHTS for Zika virus inhibitors (AID 1347152). Also: potency is read from the fitted curve at half-maximal effect; nearly all actives have a fitted effect of over 70% in size. In a few lines: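 Purified NS2B-NS3 protease with NS2B hydrophilic domain linked to NS3 protease domain by flexible linker, 1 nM final in 10 mM Tris-HCl pH 8.0, 0.01% Tween 20. Compounds preincubated 15 min, room temperature; Bz-Nle-KRR-AMC 10 microM (Km 18.3 µM); 15-min fluorescence change, 4-parameter Hill fit.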

Assay [9] relates to Zika virus NS2B-NS3 protease (unlinked complex). The assay can be described thus: Confirmatory screen GU AMC qHTS for Zika virus inhibitors (AID 1347153). Also: nearly all actives have a fitted effect of over 70% in size. The method, boiled down: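 Unlinked NS2B-NS3 complex (25 nM) in 10 mM Tris-HCl pH 8.0, 0.01% Tween 20 preincubated 15 min with compound, then 10 microM Bz-Nle-KRR-AMC (Km 18.3 µM). Fluorescence change over 15 min, normalized, Hill-fitted.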

Our source for the Potency and outcome values is PubChem BioAssay (NCATS).

“And” between values parts separate entries of the source, which are not always exact repeats. Equal entries are not always repeated. Values without a mark were called inactive. Records with an inconclusive call do not appear. The source made the active and inactive calls. Unless noted, calls follow the shape of the dose curve; as a rule, active = well fitted curve in the direction sought with a large enough effect; inconclusive = small, poorly fitted or top-dose-only effect, or another doubt; inactive = no such curve, though single readings can be large; an effect the other way counts as inactive or inconclusive.

Chain of Parathyroid hormone/parathyroid hormone-related peptide receptor (Homo sapiens) (Q03431 whole entry, looked up): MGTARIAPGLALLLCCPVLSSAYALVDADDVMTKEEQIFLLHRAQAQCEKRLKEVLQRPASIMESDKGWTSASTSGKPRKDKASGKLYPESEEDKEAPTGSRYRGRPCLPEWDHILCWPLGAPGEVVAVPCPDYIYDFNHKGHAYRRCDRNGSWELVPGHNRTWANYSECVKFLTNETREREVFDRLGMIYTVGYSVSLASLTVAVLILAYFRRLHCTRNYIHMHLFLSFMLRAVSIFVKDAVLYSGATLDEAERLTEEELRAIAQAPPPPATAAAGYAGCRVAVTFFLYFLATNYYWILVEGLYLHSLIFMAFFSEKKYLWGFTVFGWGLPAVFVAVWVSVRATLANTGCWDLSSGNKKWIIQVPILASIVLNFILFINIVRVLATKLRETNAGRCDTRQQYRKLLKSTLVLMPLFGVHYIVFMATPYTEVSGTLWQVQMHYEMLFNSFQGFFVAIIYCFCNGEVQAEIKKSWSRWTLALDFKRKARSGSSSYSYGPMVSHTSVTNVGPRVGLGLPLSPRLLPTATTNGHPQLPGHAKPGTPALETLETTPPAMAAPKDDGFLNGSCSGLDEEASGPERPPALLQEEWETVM
Chain of N-terminal Xaa-Pro-Lys N-methyltransferase 1 (Homo sapiens) (Q9BV86 whole entry, looked up): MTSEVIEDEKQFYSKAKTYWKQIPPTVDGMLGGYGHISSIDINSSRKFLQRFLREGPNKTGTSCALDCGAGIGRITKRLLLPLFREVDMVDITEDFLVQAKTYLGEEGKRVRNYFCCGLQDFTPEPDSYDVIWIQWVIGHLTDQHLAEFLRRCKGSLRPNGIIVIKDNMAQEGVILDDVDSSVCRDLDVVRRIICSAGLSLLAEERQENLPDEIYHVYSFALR
T1 sequence (P78324 whole entry, looked up, the tested form may be a part): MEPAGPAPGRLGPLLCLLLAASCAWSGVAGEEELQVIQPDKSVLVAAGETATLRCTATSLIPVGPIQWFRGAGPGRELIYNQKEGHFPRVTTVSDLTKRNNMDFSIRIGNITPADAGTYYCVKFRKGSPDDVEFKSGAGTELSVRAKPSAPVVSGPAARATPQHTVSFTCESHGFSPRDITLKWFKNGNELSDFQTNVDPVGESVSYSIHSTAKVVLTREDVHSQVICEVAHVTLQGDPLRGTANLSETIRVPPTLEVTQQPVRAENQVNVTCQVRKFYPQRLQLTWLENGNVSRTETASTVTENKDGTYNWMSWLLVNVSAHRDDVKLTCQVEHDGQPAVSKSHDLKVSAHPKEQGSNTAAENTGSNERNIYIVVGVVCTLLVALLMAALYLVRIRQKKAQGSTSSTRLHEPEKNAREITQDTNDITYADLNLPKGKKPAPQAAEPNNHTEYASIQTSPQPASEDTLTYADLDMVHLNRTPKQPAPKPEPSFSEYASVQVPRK
T1 sequence (Q08722 whole entry, looked up, the tested form may be a part): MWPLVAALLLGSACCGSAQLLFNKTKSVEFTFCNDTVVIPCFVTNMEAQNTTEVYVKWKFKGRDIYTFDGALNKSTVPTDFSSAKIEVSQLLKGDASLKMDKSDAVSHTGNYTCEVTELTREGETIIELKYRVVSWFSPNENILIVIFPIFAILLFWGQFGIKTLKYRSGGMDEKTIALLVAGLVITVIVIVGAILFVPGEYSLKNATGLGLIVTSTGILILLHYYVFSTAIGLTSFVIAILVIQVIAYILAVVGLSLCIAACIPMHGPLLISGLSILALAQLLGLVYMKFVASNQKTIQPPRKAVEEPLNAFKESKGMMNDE

For the compound `COc1ccccc1N1CCN(CCCCN2C(=O)c3ccccc3C2=O)CC1`, the Potency entry in assay [1], in assay [3], in [4] and in assay [6] was “inactive” in each case. Besides, the result in [2] was inactive. The Potency in [5] is 23.8 µM (active).
For the compound `Cc1nc2c(OCc3ccccc3)cccn2c1CC#N`, the Potency entry in [1], in assay [3], in assay [4], in assay [5] and in [6] was “inactive” in each case. The outcome in assay [2] was inactive.
Regarding `NC(N)=NC(N)=Nc1ccccc1`, the Potency result in assay [1], in assay [3], in [4], in [5] and in assay [6] was “inactive” each time. Further, the result in [2] was inactive.
Consider `COc1cc(C(O)CO)ccc1O` (configuration not stated), for which the Potency entry in assay [1], in assay [3], in assay [7] and in [5] was “inactive” each time. For the same compound, the result in [2] was inactive.
On to `Nc1ccc(CCNc2ncnc3c2ncn3C2OC(CO)C(O)C2O)cc1` (configuration not stated), for which the Potency result in [1], in [3], in assay [4], in [5] and in assay [6] was “inactive” throughout. Moreover, in assay [2], the result was inactive.
Take `CNC(=O)c1cc2c(cn1)[nH]c1ccccc12`: the Potency entry in assay [1], in assay [3] and in assay [9] was “inactive” throughout. Also, the outcome in assay [2] was inactive. The Potency is 56.2 µM (active) in assay [7]; 24.1 µM (active) in the assay with Furin (Homo sapiens); 24.1 µM (active) in assay [8]; 21.2 µM (active) and 18.9 µM (active) in assay [6].
Turning to `C=CCn1c(=O)c2c(nc(-c3ccc(S(=O)(=O)O)cc3)n2C)n(C)c1=O`, the Potency entry in assay [1], in [3] and in [4] was “inactive” throughout. In assay [2], the result was inactive. Further, the Potency in assay [5] was 2.99 µM (active); in [6], 5.32 µM (active).
Turning to `OCC1NCC(O)C(O)C1O` (configuration not stated), the Potency result in [1], in assay [3], in [7] and in [5] was “inactive” in each case. Moreover, the result in assay [2] was inactive.
For the compound `NCCCNCCCCNCCCN`, the Potency result in assay [1], in assay [3], in assay [4], in [5] and in assay [6] was “inactive” each time. Further, the result in assay [2] was inactive.
In the case of `CNCCNS(=O)(=O)c1cccc2cnccc12`, the Potency result in [1], in assay [3], in [4], in [5] and in [6] was “inactive” throughout. Further, in [2], the outcome was inactive.
Regarding `CN1CCc2cc(Cl)c(O)cc2[C@@H](c2ccccc2)C1`, the Potency result in [1], in assay [3], in assay [4], in assay [5] and in [6] was “inactive” throughout. Besides, in [2], the outcome was inactive.
For `COc1cc(N)c(Cl)cc1C(=O)OCCN1CCCCC1`, the Potency result in [1], in assay [3], in assay [7] and in assay [5] was “inactive” in each case. In assay [2], the result was inactive.
As to `Oc1cc2c(cc1O)C(c1ccccc1)CNCC2` (configuration not stated), the Potency entry in [1], in [3], in assay [4], in [5] and in [6] was “inactive” each time. Further, the result in assay [2] was inactive.
Take `Nc1ncnc2c1ncn2C1CCCC1`: the Potency entry in [1], in [3], in [7] and in assay [5] was “inactive” each time. In addition, the result in assay [2] was inactive.
`N[C@H]1CONC1=O`: the Potency result in [1], in assay [3], in assay [7] and in assay [5] was “inactive” throughout. For the same compound, in assay [2], the result was inactive.
As to `CC1=C(/C=C/C(C)=C/C=C/C(C)=C\C(=O)O)C(C)(C)CCC1`, the Potency result in assay [1], in [3], in [4] and in [6] was “inactive” each time. Moreover, the outcome in [2] was inactive.
For the compound `CCCCCC(O)CCCC(=O)O` (configuration not stated), the Potency entry in [1], in [3], in assay [4], in assay [5] and in assay [6] was “inactive” in each case. The result in [2] was inactive.
Consider `CC(C)NCC(O)COc1ccc(CC(N)=O)cc1` (configuration not stated), for which the Potency result in assay [1], in [3], in [7], in assay [5] and in assay [6] was “inactive” throughout. In addition, the outcome in [2] was inactive.
`NC(=O)c1cc[n+](CC2=C(C(=O)O)N3C(=O)[C@@H](NC(=O)[C@@H](c4ccccc4)S(=O)(=O)[O-])[C@H]3SC2)cc1`: the Potency entry in assay [1], in assay [3], in [7] and in assay [5] was “inactive” each time. In [2], the outcome was inactive.
As for `N[C@H](C(=O)O)[C@H]1C[C@@H]1C(=O)O`, the Potency result in assay [1], in [3], in assay [4], in [5] and in assay [6] was “inactive” throughout. In addition, the result in [2] was inactive.
For the compound `CCCC[C@@]1(C2CCCC2)Cc2cc(OCC(=O)O)c(Cl)c(Cl)c2C1=O`, the Potency entry (in assay [1]; in assay [3]; in assay [7]; with Furin (Homo sapiens)) was “inactive” each time. In addition, in assay [2], the outcome was inactive.
Consider `O=C(OCCN1CCOCC1)C1(c2ccccc2)CCCCC1`, for which the Potency entry in assay [1], in [3], in assay [4], in assay [5] and in assay [6] was “inactive” in each case. In addition, the result in assay [2] was inactive.
For `NCC(O)(CS(=O)(=O)O)c1ccc(Cl)cc1` (configuration not stated), the Potency entry in [1], in [3], in assay [7] and in [5] was “inactive” throughout. In addition, the outcome in assay [2] was inactive.
For `CC1CNCCN1S(=O)(=O)c1cccc2cnccc12` (configuration not stated), the Potency entry in assay [1], in [3], in assay [4], in assay [5] and in assay [6] was “inactive” throughout. Also, in [2], the result was inactive.
With `CC(N)(Cc1ccc(O)cc1)C(=O)O` (configuration not stated), the Potency entry in [1], in assay [3], in assay [7] and in assay [5] was “inactive” throughout. In addition, the outcome in [2] was inactive.
`c1ccc(CN2CCC3(CCCc4ccccc43)CC2)cc1`: the Potency entry in assay [1] and in [3] was “inactive” each time. In addition, in assay [2], the outcome was inactive. In addition, in assay [7], the Potency is 50.1 µM (active).
Regarding `O=C(O)c1cccnc1C(=O)O`, the Potency entry in assay [1], in assay [4], in assay [5] and in [6] was “inactive” each time. In assay [2], the result was inactive. Moreover, the Potency in assay [3] was 16.5 µM (active).
